Results filed as inconclusive are left out. Activity calls are given as the source filed them. The call rests on the fitted dose curve; in most records, active means well fitted curve in the direction sought with a large enough effect; inconclusive means small, poorly fitted or top-dose-only effect, or another doubt; inactive means no such curve, though single readings can be large; an effect the other way counts as inactive or inconclusive.
Tests used:
[1] = qHTS assay for measurement of the activity of small molecule inhibitors on Zika virus induced Caspase-3 activity in human iPSC derived neural progenitor cells (hNPCs) (AID 1224857); details: hNPCs ZIKV-induced caspase-3/7, Caspase-Glo luminescence, 6 h; series mostly up to 45.7 µM; further: nearly all actives have a fitted effect of over 65% in size
In short: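 After overnight (16–20 h) culture at 350 cells/well, hNPCs get compound, then ZIKV 2 FFU/cell one hour later. Six hours on, Caspase-Glo 3/7 is added and luminescence measured.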

[2] = qHTS assay for measurement of the activity of small molecule inhibitors on Zika virus induced Caspase-3 activity in human astrocytoma cells (AID 1224859); details: SNB-19 ZIKV-induced caspase-3/7, luminescence, 6 h; series mostly up to 45.7 µM
In short: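 Inhibition of Zika-induced caspase-3/7 activity: SNB-19 cells, 1 h compound pretreatment, ZIKV 2 FFU/cell for 6 h at 37 C, Caspase-Glo luminescence read-out.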

[3] = qHTS assay to identify small molecule inhibitors of chordoma cells - UCH-1 (AID 1259355); details: UCH-1 chordoma viability, CellTiter-Glo, 48 h, combination, with auranofin plus four topoisomerase inhibitors; series mostly up to 46.1 µM; further: nearly all actives have a fitted effect of over 55% in size; further: potency means the concentration at half of the fitted maximal effect
In short: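 A 48hr growth-inhibition format: each drug tested at 15 concentrations together with added auranofin, camptothecin, doxorubicin, rubitecan and topotecan, with cell viability quantified as CellTiter-Glo luminescence.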

[4] = qHTS assay to identify small molecule inhibitors of chordoma cells - UCH-2 (AID 1259356); details: UCH-2 chordoma viability, CellTiter-Glo ATP luminescence, 48 h; series mostly up to 46.1 µM; further: potency means the concentration at half of the fitted maximal effect

Measured: Potency

Cn1c(=O)c2[nH]c(Br)nc2n(C)c1=O
inactive: all assays above

OCCOCCN1CCN(C2=Nc3ccccc3Sc3ccccc32)CC1
inactive: all assays above

COc1cc(C(=O)N2CCCCCCC2)cc(OC)c1OC
inactive: all assays above

CC(=O)OC[C@H]1O[C@@H](n2ncc(=O)[nH]c2=O)[C@H](OC(C)=O)[C@@H]1OC(C)=O
inactive: all assays above

Cc1ccc(O)c([C@H](CCN(C(C)C)C(C)C)c2ccccc2)c1
inactive: all assays above

O=c1[nH]c(=O)n([C@H]2C[C@H](O)[C@@H](CO)O2)cc1F
inactive: all assays above

O=C(O)CCNC(=O)c1ccccc1
inactive: all assays above

CCNC(=O)/C=C/c1cccc(Br)c1
inactive: all assays above

Oc1ccc(Cl)cc1Cc1cc(Cl)ccc1O
inactive: all assays above

Cc1c(-c2ccccc2)oc2c(C(=O)OCCN3CCCCC3)cccc2c1=O
inactive: all assays above

O=[N+]([O-])c1ccc(/C=N\O)o1
inactive: all assays above

CC(C)Nc1cccnc1N1CCN(C(=O)c2cc3cc(NS(C)(=O)=O)ccc3[nH]2)CC1
inactive: all assays above

CN1CCN(c2cc3c(cc2F)c(=O)c(C(=O)O)cn3-c2ccc(F)cc2)CC1
inactive: all assays above

O=C(NCCc1c[nH]c2ccccc12)c1cccnc1
inactive: all assays above

CC(C)(C)CC(C)(C)c1ccc(O)c(-n2nc3ccccc3n2)c1
inactive: all assays above

COc1ccc(/C=N/NC(=O)c2ccncc2)cc1OC
inactive: all assays above

NS(=O)(=O)c1cc(C(=O)O)cc(N2CCCC2)c1Oc1ccccc1
inactive: all assays above

C=C[C@H]1CN2CC[C@H]1C[C@@H]2[C@@H](O)c1ccnc2ccc(OC)cc12
inactive: all assays above

C[C@@H](O)[C@H]1C(=O)N2C(C(=O)O)=C([C@H]3CCCO3)S[C@H]12
inactive: all assays above

O=C(O)C(Cc1cc(I)c(O)c(I)c1)c1ccccc1 (centres undefined)
inactive: all assays above

CCCCCCCCCCCCSCCOCCO
inactive: all assays above

CCC(C(=O)OCCOCCN(CC)CC)c1ccccc1 (centres undefined)
inactive: all assays above

OC(C#CCN1CCCC1)(c1ccccc1)c1ccccc1
inactive: [2] | [3] | [4]

CN(C)CCN1C(=O)c2ccccc2N(C)c2ccccc21
inactive: [2] | [3] | [4]

Oc1ccccc1C=NCc1ccccc1
inactive: [2] | [3] | [4]

CCCCCCCCCCCCCC[N+](C)(C)Cc1ccccc1
inactive: [2] | [3] | [4]

C=C[C@H]1CN2CC[C@H]1C[C@H]2[C@H](O)c1ccnc2ccc(OC)cc12
inactive: [2] | [3] | [4]

C#C[C@]1(O)CC[C@H]2[C@@H]3CCC4=Cc5oncc5C[C@]4(C)[C@H]3CC[C@@]21C
inactive: [2] | [3] | [4]

CCCCCCCCOc1ccc(C(=O)c2ccccc2)c(O)c1
inactive: [2] | [3] | [4]

O=C1OC(CN2CCOCC2)CN1/N=C/c1ccc([N+](=O)[O-])o1 (centres undefined)
inactive: [2] | [3] | [4]

CC(=O)OCC1=C(C(=O)O)N2C(=O)[C@@H](NC(=O)CSc3ccncc3)[C@H]2SC1
inactive: [2] | [3] | [4]

CCNC(=O)NCc1cccc(Cl)c1
inactive: [2] | [3] | [4]

C#C[C@]1(O)CC[C@H]2[C@@H]3CCC4=CC(=O)CC[C@@H]4[C@H]3CC[C@@]21CC
inactive: [2] | [3] | [4]

O=C(Oc1cccc2cccnc12)c1ccccc1
inactive: [2] | [3] | [4]

O=S(c1cc(Cl)cc(Cl)c1O)c1cc(Cl)cc(Cl)c1O
inactive: [2] | [3] | [4]

C[C@@]12C(=O)OC(=O)[C@]1(C)C1CCC2O1
active: [3] 501 nM | [4] 698 nM
inactive: [2]

CC1(C)OC[C@@H]2O[C@@]3(C(=O)O)OC(C)(C)O[C@H]3[C@@H]2O1
inactive: [2] | [3] | [4]

CN1CCN(CCC(=O)N2c3ccccc3Sc3ccc(C(F)(F)F)cc32)CC1
inactive: [2] | [3] | [4]

C[N+]1(CC2COC(c3ccccc3)(C3CCCCC3)O2)CCCCC1 (centres undefined)
inactive: [2] | [3] | [4]

Cc1cc(CC(=O)O)c(C)n1-c1ccc(Cl)cc1
inactive: [2] | [3] | [4]

CCCCCCCCCCCCCCCCO
inactive: [2] | [3] | [4]

c1ccc(CC2=NCCN2)cc1
inactive: [2] | [3] | [4]

CNCCc1ccccn1
inactive: [2] | [3] | [4]

Cc1cc(NS(=O)(=O)c2ccc(N)cc2)nc(C)n1
inactive: [2] | [3] | [4]

OC1C(O)C(O)C(O)C(O)C1O (centres undefined)
inactive: [2] | [3] | [4]

CN(C)CCOC(c1ccc(Cl)cc1)c1ccccn1 (centres undefined)
inactive: [2] | [3] | [4]

NCCNC(=O)c1ccc(Cl)cn1
inactive: [2] | [3] | [4]

c1ccc(-c2nc[nH]c2-c2ccccc2)cc1
inactive: [2] | [3] | [4]

O=C(Nc1ccccc1)OCC(CN1CCCCC1)OC(=O)Nc1ccccc1 (centres undefined)
inactive: [2] | [3] | [4]

NC1CCN(c2nc3c(cc2F)c(=O)c(C(=O)O)cn3-c2ccc(F)cc2F)C1 (centres undefined)
inactive: [2] | [3] | [4]

CCCCNC(=O)NS(=O)(=O)c1ccc(N)cc1
inactive: [2] | [3] | [4]

Clc1cccc(C(c2ccc3nc[nH]c3c2)n2ccnc2)c1 (centres undefined)
inactive: [2] | [3] | [4]

C=C1c2cccc(O)c2C(O)=C2C(=O)[C@]3(O)C(O)=C(C(N)=O)C(=O)[C@@H](N(C)C)[C@@H]3[C@@H](O)[C@H]12
inactive: [2] | [3] | [4]

Cc1cc(C)cc(OCC2CNC(=O)O2)c1 (centres undefined)
inactive: [2] | [3] | [4]

CC(=O)O[C@H]1C[C@@H]2CC[C@@H]3[C@H](CC[C@@]4(C)[C@H]3C[C@H]([N+]3(C)CCCCC3)[C@@H]4OC(C)=O)[C@@]2(C)C[C@@H]1N1CCCCC1
inactive: [2] | [3] | [4]

CC(C)(C)NC[C@H](O)COc1cccc2c1CCCC2=O
inactive: [2] | [3] | [4]

CCc1cc(Cl)c(OC)c(C(=O)NC[C@@H]2CCCN2CC)c1O
inactive: [2] | [3] | [4]

CC(C)Cn1cnc2c1c(=O)n(C)c(=O)n2C
inactive: [2] | [3] | [4]

CC(=O)NO
inactive: [2] | [3] | [4]

From PubChem BioAssay (NCATS)
